The panel holds about 79,000 compounds, 15% with a hit somewhere; the sample as a whole holds those more often. The source made the active and inactive calls. Rule as the data show it: active = growth inhibition above about 70%; inactive = the rest.
Key:
[1] = NCI Yeast Anticancer Drug Screen. Data for the rad52 strain (AID 147);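 also: 0% = growth of vehicle-treated control cultures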; settings: S. cerevisiae rad52 mutant growth inhibition, stronger effect = higher value
In short: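 Genetically altered yeast (DNA damage repair defect) treated with compound; inhibition calculated relative to vehicle.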

[2] = NCI Yeast Anticancer Drug Screen. Data for the wt1 strain (AID 149);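 also: 0% = growth of vehicle-treated wt1 cultures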; settings: S. cerevisiae wt1 strain (SPY 50644) growth inhibition, stronger effect = higher value
In short: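 wt1 strain grown with compound or vehicle; inhibition taken from the growth difference.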

[3] = NCI Yeast Anticancer Drug Screen. Data for the rad50 strain (AID 155);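 also: 0% = growth of vehicle-only cultures of the same strain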; settings: S. cerevisiae rad50 strain growth inhibition, stronger effect = higher value
In short: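 DNA repair mutant yeast, compound exposure, growth read-out; inhibition is taken relative to vehicle.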

[4] = NCI Yeast Anticancer Drug Screen. Data for the mec2-1 strain (AID 157); settings: S. cerevisiae mec2-1 strain, stronger effect = higher value
In short: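 Cells of the genetically defined mec2-1 yeast strain are incubated with test compound. Inhibition of growth is calculated against vehicle-treated controls.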

[5] = NCI Yeast Anticancer Drug Screen. Data for the rad14 strain (AID 159);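 also: 0% = growth of vehicle-treated control cultures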; settings: S. cerevisiae rad14 strain growth inhibition, stronger effect = higher value
In short: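 DNA repair-defective yeast, compound-exposed; % growth inhibition derived by comparison with vehicle-treated controls.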

[6] = NCI Yeast Anticancer Drug Screen. Data for the sgs1 mgt1 strain (AID 161);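 also: 0% = growth of cultures given vehicle only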; settings: S. cerevisiae sgs1 mgt1 strain, stronger effect = higher value
In short: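 Genetically altered yeast, compound exposure, growth inhibition relative to vehicle.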

[7] = NCI Yeast Anticancer Drug Screen. Data for the CLN2oe strain (AID 163);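 also: 0% = growth of vehicle-only control cultures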; settings: S. cerevisiae CLN2oe strain, stronger effect = higher value
In short: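 Strain altered in cell-cycle control, incubated with compound; growth compared to solvent-treated controls.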

[8] = NCI Yeast Anticancer Drug Screen. Data for the cln2 rad14 strain (AID 165);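 also: 0% = growth equal to vehicle treated cultures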; settings: S. cerevisiae cln2 rad14 strain, stronger effect = higher value
In short: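 The screen exposed genetically defined yeast (cln2 rad14) to test compounds and scored growth inhibition relative to vehicle-treated controls.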

[9] = NCI Yeast Anticancer Drug Screen. Data for the bub3 strain (AID 167); settings: S. cerevisiae bub3 mutant strain, stronger effect = higher value
In short: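 In this screen, a yeast mutant lacking normal mitotic checkpoint function is challenged with compound. Relative growth versus vehicle gives the inhibition value.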

[10] = NCI Yeast Anticancer Drug Screen. Data for the wt2 strain (AID 169);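 also: 0% = growth of vehicle-treated yeast cultures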; settings: S. cerevisiae wt2 strain growth inhibition, stronger effect = higher value
In short: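 Steps: yeast strain treated with compound; growth recorded; inhibition calculated relative to cultures given vehicle alone.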

[11] = NCI Yeast Anticancer Drug Screen. Data for the mlh1 strain (AID 171);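 also: 0% = growth of vehicle-treated control cultures of the same strain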; settings: S. cerevisiae mlh1 strain growth inhibition, stronger effect = higher value
In short: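 Yeast screen: mutant strain plus compound, growth scored against vehicle control wells.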

[12] = NCI Yeast Anticancer Drug Screen. Data for the sgs1 strain (AID 173);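 also: 0% = growth of vehicle-only control cultures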; settings: S. cerevisiae sgs1 mutant, stronger effect = higher value
In short: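 Inhibition of yeast growth served as the measure. The mutant strain was treated with each compound, and growth was normalised to cultures receiving vehicle alone.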

[13] = NCI Yeast Anticancer Drug Screen. Data for the mlh1 rad18 strain (AID 175); settings: S. cerevisiae mlh1 rad18 strain growth inhibition, stronger effect = higher value
In short: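 Compound-treated yeast growth, normalised to vehicle controls. Strain bears defined DNA repair mutations.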

[14] = NCI Yeast Anticancer Drug Screen. Data for the rad18 strain (AID 177); settings: S. cerevisiae rad18 mutant growth inhibition, stronger effect = higher value
In short: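 Inhibition values reflect reduced yeast growth compared with vehicle-treated controls, using a strain engineered with a DNA damage repair defect.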

[15] = NCI Yeast Anticancer Drug Screen. Data for the rad50EPP+ strain (AID 151);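 also: 0% = growth of vehicle-treated control cultures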; settings: S. cerevisiae rad50 mutant strain, stronger effect = higher value
In short: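 Strain rad50EPP+; compound exposure; % growth inhibition vs vehicle.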

[16] = at 5.0 µM (retest, dose inferred, filed as 0.5)
[17] = at 50.0 µM (retest, dose inferred, filed as 5.0)

Measured: growth inhibition

Nc1nc2c(c(=O)[nH]1)NC(CCNc1ccc(C(=O)O)cc1)CN2 (stereo not drawn)
inactive: [1]; at 1.2 µM -2% | [1]; at 3.7 µM 1% | [1]; at 11.0 µM -5% | [1]; at 33.0 µM 2% | [1]; at 100.0 µM -5% | [2]; at 1.2 µM 1% | [2]; at 3.7 µM 1% | [2]; at 11.0 µM 2% | [2]; at 33.0 µM 1% | [2]; at 100.0 µM -1% | [3]; at 1.2 µM -3% | [3]; at 3.7 µM 2% | [3]; [16] 14% | [3]; at 11.0 µM -5% | [3]; at 33.0 µM -4% | [3]; [17] 12% | [3]; at 50.0 µM -12.1% | [3]; at 100.0 µM -1% | [4]; at 1.2 µM -1% | [4]; at 3.7 µM 2% | [4]; [16] 7% | [4]; at 11.0 µM 4% | [4]; at 33.0 µM 2% | [4]; [17] 18% | [4]; at 50.0 µM -35.5% | [4]; at 100.0 µM -13% | [5]; at 1.2 µM 0% | [5]; at 3.7 µM -6% | [5]; at 11.0 µM 2% | [5]; at 33.0 µM 3% | [5]; at 100.0 µM 6% | [6]; [16] 11% | [6]; [17] -2% | [6]; at 50.0 µM -0.75% | [7]; at 1.2 µM -2% | [7]; at 3.7 µM -3% | [7]; at 11.0 µM -3% | [7]; at 33.0 µM 1% | [7]; at 100.0 µM 2% | [8]; [16] 31% | [8]; [17] 39% | [8]; at 50.0 µM 2.45% | [9]; at 1.2 µM 2% | [9]; at 3.7 µM 2% | [9]; [16] -13% | [9]; at 11.0 µM 0% | [9]; at 33.0 µM -1% | [9]; [17] 6% | [9]; at 50.0 µM 6.15% | [9]; at 100.0 µM 24% | [10]; at 1.2 µM 0% | [10]; at 3.7 µM 2% | [10]; at 11.0 µM 1% | [10]; at 33.0 µM 0% | [10]; at 100.0 µM 3% | [11]; at 1.2 µM 0% | [11]; at 3.7 µM -1% | [11]; at 11.0 µM 0% | [11]; at 33.0 µM 0% | [11]; at 100.0 µM 15% | [12]; at 1.2 µM -2% | [12]; at 3.7 µM -3% | [12]; at 11.0 µM -4% | [12]; at 33.0 µM -6% | [12]; at 100.0 µM -3% | [13]; [16] 8% | [13]; [17] 28% | [13]; at 50.0 µM 4.25% | [14]; at 1.2 µM -3% | [14]; at 3.7 µM -5% | [14]; at 11.0 µM -10% | [14]; at 33.0 µM -22% | [14]; at 100.0 µM -29%

COC(=O)c1cccc(C)c1C(=O)c1c(C)cc(C)cc1C
active: [1]; at 100.0 µM 77% | [15]; at 100.0 µM 76% | [3]; at 100.0 µM 76% | [4]; at 100.0 µM 72% | [13]; [17] 82%
inactive: [1]; at 1.2 µM -1% | [1]; at 3.7 µM -1% | [1]; at 11.0 µM 4% | [1]; at 33.0 µM 28% | [2]; at 1.2 µM 0% | [2]; at 3.7 µM 1% | [2]; at 11.0 µM -2% | [2]; at 33.0 µM 5% | [2]; at 100.0 µM 53% | [15]; at 1.2 µM -6% | [15]; at 3.7 µM 6% | [15]; at 11.0 µM 5% | [15]; at 33.0 µM 26% | [3]; at 1.2 µM -1% | [3]; at 3.7 µM 1% | [3]; [16] -10% | [3]; at 11.0 µM 5% | [3]; at 33.0 µM 28% | [3]; [17] 52% | [3]; at 50.0 µM 15.5% | [4]; at 1.2 µM -3% | [4]; at 3.7 µM -1% | [4]; [16] 3% | [4]; at 11.0 µM 4% | [4]; at 33.0 µM 21% | [4]; [17] 59% | [4]; at 50.0 µM 22.8% | [5]; at 1.2 µM 0% | [5]; at 3.7 µM 0% | [5]; at 11.0 µM 5% | [5]; at 33.0 µM 20% | [5]; at 100.0 µM 47% | [7]; at 1.2 µM 3% | [7]; at 3.7 µM 2% | [7]; at 11.0 µM 2% | [7]; at 33.0 µM 11% | [7]; at 100.0 µM 42% | [8]; [16] -25% | [8]; [17] 15% | [8]; at 50.0 µM 25.2% | [9]; at 1.2 µM 0% | [9]; at 3.7 µM -2% | [9]; [16] 9% | [9]; at 11.0 µM -3% | [9]; at 33.0 µM 4% | [9]; [17] 22% | [9]; at 50.0 µM 16.8% | [9]; at 100.0 µM 62% | [10]; at 1.2 µM -3% | [10]; at 3.7 µM -3% | [10]; at 11.0 µM -4% | [10]; at 33.0 µM 9% | [10]; at 100.0 µM 50% | [11]; at 1.2 µM -1% | [11]; at 3.7 µM 2% | [11]; at 11.0 µM 6% | [11]; at 33.0 µM 19% | [11]; at 100.0 µM 59% | [13]; [16] 4% | [13]; at 50.0 µM 15.7% | [14]; at 1.2 µM 4% | [14]; at 3.7 µM 7% | [14]; at 11.0 µM 10% | [14]; at 33.0 µM 28% | [14]; at 100.0 µM 67%

Source: PubChem BioAssay (NCI)
